We go through 39 molecules from PubChem BioAssay (Tox21).

Records with an inconclusive call do not appear. Where a call stands in place of a potency, no number is given. Values without a mark were called inactive. The source made the active and inactive calls. Calls follow the shape of the dose curve; as a rule, active = well fitted curve in the direction sought with a large enough effect in the repeat runs; inconclusive = weak or mixed curves; inactive = no such curve, though single readings can be large; an effect the other way counts as inactive or inconclusive.

The first assay is described as follows: A CellTox Green Cytotoxicity Assay to monitor cytotoxicity in HEK293 cells - 8 hour (AID 1224884). Also: nearly all actives have a fitted effect of over 35% in size. The settings on record: CellTox Green fluorescence; series mostly up to 76.8 µM. The gist of the method:
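Nonlytic real-time cytotoxicity: HEK293 + CellTox Green reagent plated, 5 h preincubation, pintool compound addition (23 nL in DMSO), 37 C for 40 h, fluorescence measured at successive time points.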
As to `CC(C)O`, the Potency entry was “inactive”. The same measure, in the same setting: for `CC(CNC1CCCCC1)OC(=O)c1ccccc1` (centres undefined) the value was “inactive”; for `CC(=O)OC1C2(C)CCC(C2)C1(C)C` (centres undefined), “inactive”; for `COc1ccc(S(=O)(=O)Nc2nnc(CC(C)C)s2)cc1`, “inactive”.

As for `NC/C=C/C(=O)O`, the Potency result was “inactive”. In the case of `C1CSCCS1`, the Potency entry was “inactive”. In the case of `C[C@]12C(=O)OC(=O)[C@H]1[C@H]1C=C[C@@H]2C1`, the Potency entry was “inactive”. As to `OCCN(CCO)CCN(CCO)CCO`, the Potency result was “inactive”. As to `O=S(=O)(O)C(F)(F)F`, the Potency entry is “inactive”. Consider `CC(C)NCC(O)COc1ccc(CCOCC2CC2)cc1` (centres undefined), for which the Potency result was “inactive”. For the molecule `NC1=NCC2c3ccccc3Cc3ccccc3N12` (centres undefined), the Potency entry is “inactive”. In the case of `CC(C)(CO)[C@@H](O)C(=O)NCCC(=O)O`, the Potency entry was “inactive”. `CCCCNC(=S)NCCCC`: the Potency entry was “inactive”. Regarding `CC(C)CCCCCCc1ccc(OCCOCCO)cc1`, the Potency result was “inactive”. As for `CC(=O)O[C@H]1CC[C@@]2(C)C(=CC[C@@H]3[C@@H]2CC[C@]2(C)C(C(C)=O)=CC[C@@H]32)C1`, the Potency result is “inactive”.

A short description of the next assay: qHTS RealTime-Glo MT Cell Viability Assay in HepG2 cells - 16 hour (AID 1224885). Also: nearly all actives have a fitted effect of over 50% in size. The settings on record: RealTime-Glo luminescence; series mostly up to 76.8 µM. The gist of the method:
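HepG2 suspension premixed with RealTime-Glo reagents is plated at 600 cells per well and left 5 h at 37 C/5% CO2. Compounds in DMSO then go in, and bioluminescence reflecting viable cell number is recorded over 40 h.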
For `O=c1oc2c(O)c(O)cc3c(=O)oc4c(O)c(O)cc1c4c23`, the activity change, negative = cytotoxic was -6.97% [at 15.8 µM].

For the molecule `Cc1nnc(SCC2=C(C(=O)O)N3C(=O)[C@@H](NC(=O)Cn4cnnn4)[C@H]3SC2)s1`, the molecule was classed as inactive. Consider `Cc1cc(S(=O)(=O)O)c(N)cc1Cl`, for which the call was inactive. Still for that read-out and setting: for `COc1cc(C)ccc1C(C)C` the value was “inactive”; for `Cc1ccsc1C(=CCCN1CCC[C@@H](C(=O)O)C1)c1sccc1C`, “inactive”.

In the case of `C=CC1CO1` (centres undefined), the call was inactive. `CNCCC(Oc1ccccc1OC)c1ccccc1` (centres undefined): the call was inactive.

In the case of `FC(F)(F)C(F)(F)C(F)(F)C(F)(F)C(F)(F)C(F)(F)C(F)(F)C(F)(F)Br`, the molecule was classed as inactive. The same measure, in the same setting: for `CCN(CC)C(=O)N(CC)CC` the value was “inactive”; for `CN(CC1(C)CCCO1)S(=O)(=O)c1ccc(Cl)c(S(N)(=O)=O)c1` (centres undefined), “inactive”; for `O=CCCc1ccccc1`, “inactive”. For `CN1C(=O)CC(c2ccccc2)C1=O` (centres undefined), the molecule was classed as inactive. As for `CCCN(CCC)C(=O)C(CCC(=O)O)NC(=O)c1ccccc1` (centres undefined), the result was inactive.

Consider `CC(=O)Nc1ccc(C)c(Cl)c1`, for which the outcome was inactive. As for `CCCCN1C[C@H](O)[C@@H](O)[C@H](O)[C@H]1CO`, the outcome was inactive. Consider `Cc1cccc(C)c1NC(=O)CN1CCCCCC1`, for which the result was inactive.

Take `CO[C@@]1(NC(=O)CSCC#N)C(=O)N2C(C(=O)O)=C(CSc3nnnn3C)CS[C@@H]21`: the molecule was called inactive.

Turning to `FC(F)(F)C(Cl)(Cl)Cl`, the outcome was inactive. Take `CCC(=O)Nc1ccc(O)cc1`: the call was inactive. On to `N#Cc1ccc(C(c2ccc(C#N)cc2)n2cncn2)cc1`, for which the molecule was classed as inactive.

`CCOc1ccc2nc(N)sc2c1`: the result was inactive. Turning to `Cc1ccc([N+](=O)[O-])cc1Cl`, the call was inactive. The same measure, in the same setting: for `CCCCCCC` the value was “inactive”; for `CCc1cc(Cl)c(OC)c(C(=O)NC[C@@H]2CCCN2CC)c1O`, “inactive”; for `CC(C)O`, “inactive”. Consider `CC(CNC1CCCCC1)OC(=O)c1ccccc1` (centres undefined), for which the call was inactive.

Take `CC(=O)OC1C2(C)CCC(C2)C1(C)C` (centres undefined): the molecule was called inactive.

Take `COc1ccc(S(=O)(=O)Nc2nnc(CC(C)C)s2)cc1`: the molecule was called inactive. The same measure, in the same setting: to `NC/C=C/C(=O)O` belongs “inactive”.

As to `C1CSCCS1`, the call was inactive. Turning to `C[C@]12C(=O)OC(=O)[C@H]1[C@H]1C=C[C@@H]2C1`, the molecule was classed as inactive. In the case of `OCCN(CCO)CCN(CCO)CCO`, the molecule was classed as inactive. Take `O=S(=O)(O)C(F)(F)F`: the molecule was classed as inactive. On the same count and under the same terms, for `CC(C)NCC(O)COc1ccc(CCOCC2CC2)cc1` (centres undefined) the value was “inactive”; for `NC1=NCC2c3ccccc3Cc3ccccc3N12` (centres undefined), “inactive”; for `CC(C)(CO)[C@@H](O)C(=O)NCCC(=O)O`, “inactive”. As to `CCCCNC(=S)NCCCC`, the molecule was classed as inactive. Turning to `CC(C)CCCCCCc1ccc(OCCOCCO)cc1`, the outcome was inactive. Regarding `CC(=O)O[C@H]1CC[C@@]2(C)C(=CC[C@@H]3[C@@H]2CC[C@]2(C)C(C(C)=O)=CC[C@@H]32)C1`, the result was inactive.
